Test results published in PubChem BioAssay (NCI).
The panel holds about 79,000 compounds, 15% with a hit somewhere; the sample as a whole holds those more often. A number with no mark means an inactive call. Cut-off read from the data, not from the text of the source: active = growth inhibition above about 70%; inactive = the rest. Residues, ends and D or L forms follow the SMILES beside them. *: point of attachment. Fmoc = O=C(OCC1c2ccccc2-c2ccccc21)*; Boc = CC(C)(C)OC(=O)*

Experiment: NCI Yeast Anticancer Drug Screen. Data for the mec2-1 strain (AID 157)
Conditions: S. cerevisiae mec2-1 strain, at 5.0 µM (retest, dose inferred, filed as 0.5), stronger effect = higher value
In short: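 Mutant yeast (mec2-1) grown with compound; growth inhibition relative to vehicle control reported.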

| Structure (SMILES) | growth inhibition |
| --- | --- |
| CC(C)C(=O)CC(Sc1ccc(N)cc1)c1ccccc1 (stereo unspecified) | -2% |
| CC(C)OP(=O)(OC(C)C)/C(Cl)=N/Nc1ccc([N+](=O)[O-])cc1 | 13% |
| O=[N+]([O-])c1cc(Cl)ccc1S(=O)(=O)c1ccc(Cl)cc1[N+](=O)[O-] | 4% |
| CCCCCCNCCCNc1c2cc(OC)ccc2nc2cccc([N+](=O)[O-])c12 | 9% |
| N#CCC(=O)N/N=C(\c1ccccc1)C(c1ccccc1)C1(O)C(=O)Nc2c(Cl)ccc(Cl)c21 (stereo unspecified) | -11% |
| CN(C)CCNCCCNc1c2ccccc2nc2cccc([N+](=O)[O-])c12 | 17% |
| CCC[CH2][Ge]([CH2]CCC)([CH2]CCC)[O]C(=O)C(O)c1ccccc1 (stereo unspecified) | 50% |
| COc1ccc(-c2cc(-c3cc(C)cc(Cl)c3O)nc3[nH]c(=S)[nH]c(=S)c23)cc1 | 2% |
| O=[N+]([O-])c1ccc(/C=C\c2ccc3c(c2)OCO3)c([N+](=O)[O-])c1 | 9% |
| O=C1c2ccccc2N2OC3(N4CCCC4)CCCCC3C12c1ccccc1 (stereo unspecified) | 1% |
| CC(C)OC(=O)NNc1cc(Cl)ccc1Cl | 9% |
| Cc1oc2ccccc2c(=O)c1Cn1nnc2ccccc21 | 1% |
| CC1(C)OC(=O)C(=Cc2ccc([N+](=O)[O-])s2)C(=O)O1 | 23% |
| CCN(CC)CCCNc1ccc([N+](=O)[O-])c2nc3ccc(OC)cc3c(NCCCN(CC)CC)c12 | 6% |
| COc1cccc(/C=C2\S/C(=N/Nc3nc(-c4ccc([N+](=O)[O-])cc4)cs3)NC2=O)c1O | -4% |
| OC(Cc1cccc2ccccc12)CN1CCC(c2ccccc2)CC1 (stereo unspecified) | 13% |
| C1=CCN([B-](c2ccccc2)[C+]2CCCCC2)C=C1 | -4% |
| O=[N+]([O-])c1cc[n+]([O-])c(Cl)c1 | -3% |

| Structure (SMILES) | growth inhibition |
| --- | --- |
| CCCNC(=O)OCc1c(COC(=O)NCCC)c(-c2ccc(Cl)c(Cl)c2)n2c1CCC2 | 11% |
| CC1(C)CC(=O)C(C(=O)Nc2cccs2)=C(O)C1 | 6% |
| O=C(NO)c1coc2ccccc2c1=O | 1% |
| COc1ccc(C(C)c2cc3c(cc2OCC(C)=O)OCO3)cc1 (stereo unspecified) | -5% |
| CCS(=O)(=O)Nc1ccc(Nc2c3ccccc3nc3ccccc23)c(OC)c1 | 12% |
| O=S(=O)(c1ccccc1)N1CN2CN(C1)CN(S(=O)(=O)c1ccccc1)C2 | 26% |
| CC1=NN(C(=O)c2ccccc2O)C(=O)/C1=C/c1ccco1 | 19% |
| O=C1C=C(Br)C(=O)c2ccccc21 | 39% |
| C[N+](C)([O-])CCCNc1c2ccccc2nc2cccc([N+](=O)[O-])c12 | 54% |
| Cc1cccc2c(NCCCN(C)C)c3c([N+](=O)[O-])ccc(C)c3nc12 | -2% |
| OC1(c2ccccc2)C2CC=CC2C1(c1ccccc1)c1ccccc1 (stereo unspecified) | -6% |
| C[n+]1c(-c2ccc(/C=N/NC(=O)c3ccc(C(=O)N/N=C/c4ccc(-c5cn6ccccc6[n+]5C)cc4)cc3)cc2)cn2ccccc21 | -7% |
| CCN(CC)CCC(=O)Nc1ccc2sc3ccccc3c(=O)c2n1 | 4% |
| O=[N+]([O-])c1ccc2nc(=S)[nH]n2c1 | -42% |
| O=C(c1ccccc1)[C@H]1Nc2ccc(Cl)cc2[C@H]2OCCC[C@@H]12 | -13% |
| COc1cc([N+](=O)[O-])c2ncccc2c1Br | 2% |
| O=S(=O)(c1cccc(C(F)(F)F)c1)N1c2ccccc2-n2cccc2C1c1cccnc1 (stereo unspecified) | 31% |
| CC(C)(C)OC(=O)NCCCCC(NC(=O)C(Cc1c[nH]c2ccccc12)NC(=O)OCC1c2ccccc2-c2ccccc21)C(=O)O (stereo unspecified) (Fmoc-Trp-Lys(Boc)-OH; configuration not given here) | 1% |
